Consider nine compounds from PubChem BioAssay (Tox21).

Structures are written as SMILES. Results filed as inconclusive are left out. Unmarked numbers belong to inactive results. Active and inactive are the calls of the source. Unless noted, calls follow the shape of the dose curve; as a rule, active = well fitted curve in the direction sought with a large enough effect in the repeat runs; inconclusive = weak or mixed curves; inactive = no such curve, though single readings can be large; an effect the other way counts as inactive or inconclusive.

Assay [1] concerns the target Retinoic acid receptor RXR-alpha (Homo sapiens) (UniProt P19793). Description: qHTS assay to identify small molecule agonists of the RXR signaling pathway (AID 1159527; calls by dose curve; also: nearly all actives have a fitted effect of over 35% in size). The method in brief: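 Agonist mode; 9-cis retinoic acid positive control. HEK 293T UAS-bla reporter cells, 2% charcoal-stripped FBS, 16 hr compound exposure at 37 C/5% CO2. LiveBLAzer B/G FRET substrate 2 hr RT; ex 405, em 460/530 nm.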
On the technique in general: qHTS replaces the single test concentration by a dilution series.

A short description of assay [2]: qHTS assay to identify small molecule agonists of the RXR signaling pathway - cell viability counter screen (AID 1159529). Also: series mostly up to about 77 µM; nearly all actives have a fitted effect of over 50% in size. The method in brief:
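Luminescence from CellTiter-Glo (30 min, RT) measured viability in the same wells as the beta-lactamase reporter readout. Cells: GeneBLAzer RXR-alpha HEK 293T, 2% charcoal-stripped FBS. Compound exposure 16 hr, 37 C.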

A short description of assay [3]: qHTS assay to identify small molecule antagonists of the retinoid acid receptor (RAR) signaling pathway - cell viability counter screen (AID 1159551). Also: nearly all actives have a fitted effect of over 35% in size. The method in brief: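 Seed C3RL4 cells; next day add compound, then retinol to 1 uM final; incubate 6 h at 37 C; add CellTiter-Glo; read luminescence after 30 min at RT.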
Assay [4] is described as follows: qHTS assay to identify small molecule antagonists of the retinoic acid receptor (RAR) signaling pathway (AID 1159552; also: nearly all actives have a fitted effect of over 50% in size). The method in brief: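 Luminescence from a RARE luciferase reporter in C3RL4 cells served as read-out. Cells received compounds together with 1 uM final retinol and incubated 6 hr at 37 C before detection reagent was added for 30 min at room temperature.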

A short description of assay [5]: qHTS assay to identify small molecule agonists of the retinoic acid receptor (RAR) signaling pathway (AID 1159553). The method in brief: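 Activation of retinol signaling was monitored via a RARE luciferase reporter in C3RL4 cells. After 6 hr compound treatment at 37 C, detection reagent was added for 30 min at room temperature before luminescence reading.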
A short description of assay [6]: qHTS assay to identify small molecule antagonists of the estrogen related receptor (ERR) signaling pathway from Tox21 library - cell viability counter screen (AID 1224834). Also: nearly all actives have a fitted effect of over 30% in size. The method in brief:
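CellTiter-Fluor fluorescence measured; ERR cells; 17.5 h compound incubation at 37 C; 30 min reagent step.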

For assay [7], the target named is Luciferin 4-monooxygenase (Photinus pyralis) (UniProt P08659). Briefly: qHTS assay to identify small molecule inhibitors of firefly luciferase (AID 1224835). Also: series mostly up to about 120 µM; nearly all actives have a fitted effect of over 25% in size. The method in brief: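 Biochemical qHTS: compounds run as interplate titrations against purified firefly enzyme, with D-luciferin and ATP each at its KM concentration. Light output recorded by CCD imaging.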
Luciferin 4-monooxygenase (Photinus pyralis), sequence (P08659 whole entry, looked up): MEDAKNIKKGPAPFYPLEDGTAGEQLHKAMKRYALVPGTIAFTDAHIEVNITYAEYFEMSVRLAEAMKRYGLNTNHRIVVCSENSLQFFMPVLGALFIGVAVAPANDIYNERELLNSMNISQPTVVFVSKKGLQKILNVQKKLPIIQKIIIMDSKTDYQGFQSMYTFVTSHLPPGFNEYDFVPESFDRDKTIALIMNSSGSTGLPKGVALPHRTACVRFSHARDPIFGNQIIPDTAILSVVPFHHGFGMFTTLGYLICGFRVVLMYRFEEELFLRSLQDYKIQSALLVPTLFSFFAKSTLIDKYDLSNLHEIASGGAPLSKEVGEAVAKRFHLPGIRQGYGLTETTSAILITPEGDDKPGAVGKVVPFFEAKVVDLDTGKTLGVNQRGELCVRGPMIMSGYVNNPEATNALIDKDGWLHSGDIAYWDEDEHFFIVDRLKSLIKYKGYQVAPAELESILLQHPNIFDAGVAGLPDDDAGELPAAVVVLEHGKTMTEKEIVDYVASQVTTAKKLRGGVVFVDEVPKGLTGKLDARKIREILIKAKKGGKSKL

The nature of assay [8]: qHTS assay to identify small molecule agonists of the constitutive androstane receptor (CAR) signaling pathway - cell viability counter screen (AID 1224836). Also: series mostly up to about 92 µM; nearly all actives have a fitted effect of over 45% in size. The method in brief:
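Viability read-out: CellTiter-Fluor fluorescence after 23 h compound exposure at 37 C/5% CO2 in double-stable HepG2-CYP2B6-hCAR cells, with PK11195 present at 0.75 uM final; compounds tested in 15-point titration.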

Assay [9] is described as follows: qHTS assay to identify small molecule antagonists of the constitutive androstane receptor (CAR) signaling pathway - cell viability counter screen (AID 1224837). Also: series mostly up to about 92 µM; nearly all actives have a fitted effect of over 45% in size. The method in brief: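 Using CellTiter-Fluor, viability is scored in HepG2 cells stably carrying hCAR and a 2.2kb CYP2B6 reporter after 23 hr compound exposure across 15 concentrations, with CITCO present at 50 nM.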

Assay [10] addresses Nuclear receptor subfamily 1 group I member 3 (Homo sapiens) (UniProt Q14994). Briefly: qHTS assay to identify small molecule antagonists of the constitutive androstane receptor (CAR) signaling pathway (AID 1224838).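 Also: HepG2 cells stably expressing hCAR with CYP2B6 luciferase reporter stimulated by CITCO; nearly all actives have a fitted effect of over 40% in size.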 The method in brief: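 Reporter luminescence was quantified after 24 h exposure of hCAR/CYP2B6-2.2kb double-stable HepG2 cells to compounds at 15 concentrations in the presence of 50 nM CITCO final.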

Assay [11] shares this target. Briefly: qHTS assay to identify small molecule agonists of the constitutive androstane receptor (CAR) signaling pathway (AID 1224839). Also: series mostly up to about 92 µM; nearly all actives have a fitted effect of over 15% in size. The method in brief:
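Luminescence read-out (ONE-Glo, 30 min, room temperature) from double-stable HepG2-CYP2B6-hCAR cells exposed 24 h to 15-point compound series in presence of 0.75 uM PK11195 final.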

Assay [12] can be described thus: qHTS assay to identify small molecule antagonists of the estrogen related receptor signaling pathway with the pleiotropic PPARgamma coactivator (PGC) from Tox21 10K library - cell viability counter screen (AID 1224840; active = well fitted cell-killing curve with a large enough effect in the repeat runs, not every such curve was filed as active; also: nearly all actives have a fitted effect of over 40% in size). The method in brief:
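Here the PGC/ERR cells serve as a cytotoxicity control: they are exposed to compounds for 17.5 hours at 37 C, and live-cell signal is quantified using CellTiter-Fluor fluorescence.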

A short description of assay [13]: qHTS assay to identify small molecule antagonists of the estrogen related receptor signaling pathway with the pleiotropic PPARgamma coactivator (PGC) from Tox21 10K library (AID 1224841; call rule not given here; also: actives are mostly falling curves and most rising ones were filed inactive; nearly all actives have a fitted effect of over 50% in size; also: potency is read from the fitted curve at half-maximal effect). The method in brief: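 Each well held 2,000 PGC/ERR cells, pre-incubated six hours (37 C, 5% CO2). Test substances in DMSO were added by pin tool and left for 18 h at 37 C before luciferase detection by One-Glo.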

Assay [14] in a line: qHTS assay to identify small molecule agonists of the estrogen related receptor signaling pathway with the pleiotropic PPARgamma coactivator (PGC) from Tox21 10K library (AID 1224842). Also: nearly all actives have a fitted effect of over 15% in size. The method in brief:
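PGC/ERR reporter cell line, 2,000 cells per well, incubated 6 h at 37 C before 23 nL compound in DMSO was added. After 18 h at 37 C, One-Glo luminescence read following 30 min at room temperature.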

Assay [15] is described as follows: qHTS assay to identify small molecule antagonists of the estrogen related receptor (ERR) signaling pathway - cell viability counter screen (AID 1224818).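 Also: series mostly up to about 46 µM; viability measured after 17.5 h of compound exposure.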 The method in brief: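 In the same ERR cell assay, compound-treated wells (17.5 h, 37 C) were multiplexed with a fluorogenic viability reagent, CellTiter-Fluor, read after 30 min to flag cytotoxic substances.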

The nature of assay [16]: qHTS assay to identify small molecule antagonists of the estrogen related receptor signaling pathway with the pleiotropic PPARgamma coactivator (PGC) cell viability counter screen (AID 1224822; also: series mostly up to about 46 µM). The method in brief: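 Compounds in DMSO, with positive and negative controls, were applied to PGC/ERR cells (2,000/well) and left 17.5 h at 37 C before CellTiter-Fluor detection.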

Retinoic acid receptor RXR-alpha (Homo sapiens), sequence (P19793 whole entry, looked up): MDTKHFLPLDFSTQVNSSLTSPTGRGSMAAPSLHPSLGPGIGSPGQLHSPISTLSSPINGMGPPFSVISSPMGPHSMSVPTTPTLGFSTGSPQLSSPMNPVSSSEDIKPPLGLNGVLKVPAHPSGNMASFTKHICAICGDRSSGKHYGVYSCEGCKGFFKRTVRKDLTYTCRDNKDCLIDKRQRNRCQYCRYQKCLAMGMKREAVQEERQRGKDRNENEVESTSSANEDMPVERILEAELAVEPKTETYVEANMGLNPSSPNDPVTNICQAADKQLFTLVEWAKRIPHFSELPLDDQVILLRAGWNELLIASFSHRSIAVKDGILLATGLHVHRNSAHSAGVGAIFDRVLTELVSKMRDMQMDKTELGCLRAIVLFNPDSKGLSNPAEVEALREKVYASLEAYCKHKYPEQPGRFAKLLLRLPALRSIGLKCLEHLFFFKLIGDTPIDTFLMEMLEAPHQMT
Nuclear receptor subfamily 1 group I member 3 (Homo sapiens), sequence (Q14994 whole entry, looked up): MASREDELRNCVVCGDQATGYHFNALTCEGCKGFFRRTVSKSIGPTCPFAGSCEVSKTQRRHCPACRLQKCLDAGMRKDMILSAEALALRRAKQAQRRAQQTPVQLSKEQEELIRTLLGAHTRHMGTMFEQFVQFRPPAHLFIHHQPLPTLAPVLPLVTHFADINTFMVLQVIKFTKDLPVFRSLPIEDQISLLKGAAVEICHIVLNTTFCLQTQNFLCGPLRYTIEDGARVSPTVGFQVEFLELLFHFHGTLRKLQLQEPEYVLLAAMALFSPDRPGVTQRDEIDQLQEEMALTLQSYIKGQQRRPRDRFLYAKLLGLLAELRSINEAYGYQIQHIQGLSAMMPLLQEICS

Turning to `C=CCS(=O)(=O)O`, the Potency entry in assay [1], in assay [2], in assay [4], in assay [5], in assay [6] and in [7] was “inactive” throughout. The Potency result in assay [8], in [9], in assay [10], in [11], in assay [12] and in assay [13] was “inactive” each time. Further, the result in [3] and in assay [14] was inactive.
In the case of `NCCc1cnc[nH]1`, the Potency entry in assay [1], in assay [2], in assay [4], in assay [5], in [6] and in assay [8] was “inactive” throughout. For the same compound, the Potency result in assay [9], in [10] and in [12] was “inactive” throughout. Further, the result in assay [3], in [15] and in [16] was inactive.
In the case of `NC(CSCC(=O)O)C(=O)O` (configuration not stated), the Potency result in assay [1], in [2], in assay [4], in assay [5], in [6] and in assay [7] was “inactive” each time. In addition, the Potency result in assay [8], in [9], in assay [10], in assay [11], in [12] and in assay [13] was “inactive” each time. Besides, the compound was called inactive in assay [3].
Take `CCCCCOC(=O)CCCCC`: the Potency result in assay [1], in assay [2], in assay [4], in assay [5], in [6] and in assay [7] was “inactive” each time. The Potency entry in [8], in assay [9], in assay [10], in assay [11], in [12] and in assay [13] was “inactive” each time. Further, the outcome in [3] was inactive.
Consider `CCCCOCCOCCOCCCC`, for which the Potency entry in [1], in assay [2], in assay [4], in assay [5], in assay [6] and in assay [7] was “inactive” throughout. Also, the Potency entry in assay [8], in assay [9], in assay [10], in assay [11], in assay [12] and in [13] was “inactive” in each case. Also, in assay [3], the result was inactive.
Take `O=C(O)COc1nn(Cc2ccccc2)c2ccccc12`: the Potency result in assay [1], in assay [2], in assay [4], in assay [5], in assay [6] and in [7] was “inactive” throughout. In addition, the Potency result in assay [8], in [9], in [10], in assay [11], in [12] and in assay [13] was “inactive” each time. The call in assay [3] was inactive.
In the case of `C=CCOCC(CC)(CO)COCC=C`, the Potency result in [1], in assay [2], in assay [4], in assay [5], in assay [6] and in assay [7] was “inactive” throughout. Further, the Potency entry in [8], in [9], in assay [10], in assay [11], in assay [12] and in [13] was “inactive” in each case. In assay [3], the result was inactive.
`O=Cc1cccc([N+](=O)[O-])c1`: the Potency result in assay [1], in assay [2], in [4], in assay [5], in assay [6] and in [7] was “inactive” each time. Also, the Potency result in [8], in assay [9], in assay [10], in [11] and in [12] was “inactive” in each case. Also, the compound was classed as inactive in assay [3]. In [13], the Potency is 24.2 µM (active).
As for `CCSC(=O)N(CC(C)C)CC(C)C`, the Potency result in assay [1], in assay [2], in [4], in assay [5], in assay [6] and in assay [7] was “inactive” in each case. In addition, the Potency entry in [8], in assay [9], in assay [10], in [11], in [12] and in [13] was “inactive” in each case. The call in [3] was inactive.
